From PubChem BioAssay (NCATS)
Records with an inconclusive call do not appear. A call without a number means that no potency is given here. The source made the active and inactive calls. Calls come from the whole dose curve; as a rule, active = well fitted curve in the direction sought with a large enough effect; inconclusive = small, poorly fitted or top-dose-only effect, or another doubt; inactive = no such curve, though single readings can be large; an effect the other way counts as inactive or inconclusive.

Molecular target: Calcium and integrin-binding protein 1 (Homo sapiens) (UniProt Q99828)
Sequence (Q99828 whole entry, looked up): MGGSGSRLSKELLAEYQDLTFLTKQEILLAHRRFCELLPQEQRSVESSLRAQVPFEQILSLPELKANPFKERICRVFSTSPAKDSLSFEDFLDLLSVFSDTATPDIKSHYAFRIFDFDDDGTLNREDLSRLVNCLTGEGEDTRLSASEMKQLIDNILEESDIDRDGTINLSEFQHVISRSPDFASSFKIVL
Test: Primary qHTS for Identification of Calcium Integrin Binding Protein 1 (CIB1) Competitor (AID 1508620); note: potency is the fitted concentration of half-maximal effect
Conditions: CIB1-GST / FITC-alphaIIb peptide fluorescence polarization; series mostly up to 57.7 µM
Method in brief: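 Fluorescence polarization competition: GST-tagged CIB1 (1 uM final) preincubated with compound 15 min at room temperature, then FITC-labelled alphaIIb peptide (100 nM final) added. After 15 min at room temperature, polarization read at Ex 480/Em 540.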
In the case of `CC(=O)[C@]1(O)Cc2c(O)c3c(c(O)c2[C@@H](O[C@H]2C[C@H](N)[C@@H](O)[C@H](C)O2)C1)C(=O)c1ccccc1C3=O`, the Potency was 24.1 µM (active). In the case of `COc1cc(CCc2cc(NC(=O)c3ccc(N4C[C@@H](C)N[C@@H](C)C4)cc3)n[nH]2)cc(OC)c1`, the Potency was “inactive”. For `COc1cc(OC)c(C=CS(=O)(=O)Cc2ccc(OC)c(NCC(=O)O)c2)c(OC)c1`, the Potency was “inactive”.

System: not listed separately
Test: Primary qHTS for small molecule stabilizers of the endoplasmic reticulum resident proteome: Secreted ER Calcium Modulated Protein (SERCaMP) assay (AID 1508630)
Conditions: SH-SY5Y GLuc-SERCaMP (Gaussia luciferase released on ER calcium loss) secretion, thapsigargin, luminescence; series mostly up to 38.4 µM
Method in brief: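 GLuc-SERCaMP-expressing SH-SY5Y cells, pretreated 16 h with compound, are challenged with thapsigargin to empty ER calcium stores; after 4 h, coelenterazine is added directly to the medium and luminescence is imaged.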
In the case of `CC(=O)OCC(=O)[C@@]12N=C(C)O[C@H]1C[C@H]1[C@@H]3CCC4=CC(=O)C=C[C@]4(C)[C@@H]3[C@@H](O)C[C@@]12C`, the outcome was “inactive”. For `C=C1C[C@@]2(O)O[C@@]3(C[C@H]2C(C)C)[C@H](C)CC[C@H]13`, the outcome was “inactive”. In the case of `CCOC(=O)N1CCN([N+]([O-])=NOc2ccc([N+](=O)[O-])cc2C#N)CC1`, the outcome was “inactive”. In the case of `CC(C)(O)[C@H]1CC[C@@](C)([C@H]2[C@@H](O)C[C@@]3(C)[C@@H]4C[C@H](O[C@@H]5O[C@H](CO)[C@@H](O)[C@H](O)[C@@H]5O)[C@H]5C(C)(C)[C@@H](O[C@@H]6OC[C@@H](O)[C@H](O)[C@@H]6O)CC[C@@]56C[C@@]46CC[C@]23C)O1`, the outcome was “inactive”. For `Cc1cc(-c2nnc3n2CCCCC3)c(C)n1-c1ccccc1`, the outcome was “inactive”. For `C[C@H](NC(=O)C(C#N)=Cc1cccc(Br)n1)c1ccccc1`, the outcome was “inactive”. In the case of `CC(C)OC(=O)[C@H](C)N[P@](=O)(OC[C@H]1O[C@@H](n2ccc(=O)[nH]c2=O)[C@](C)(F)[C@H]1O)Oc1ccccc1`, the outcome was “inactive”. For `CCCNC(=O)[C@H]1O[C@H]1C(=O)N[C@H](C(=O)N1CCC[C@@H]1C(=O)OC)C(C)CC` (stereo not given in full), the outcome was “inactive”. For `CCc1cnn2c(NCc3ccc[n+]([O-])c3)cc(N3CCCC[C@@H]3CCO)nc12`, the outcome was “inactive”. For `CON=C(C(=O)N[C@@H]1C(=O)N2C(C(=O)O)=C(Cn3ccc(=N)n3CCO)CS[C@H]12)c1csc(N)n1`, the outcome was “inactive”. In the case of `CC(=O)O[C@H]1C[C@@H]2CC[C@H]3[C@H]4C[C@H]([N+]5(C)CCCCC5)[C@@H](OC(C)=O)[C@@]4(C)CC[C@@H]3[C@@]2(C)C[C@H]1N1CCCCC1`, the outcome was “inactive”. In the case of `C[C@H](CCC(=O)O)[C@H]1CC[C@H]2[C@@H]3[C@H](O)C[C@@H]4C[C@H](O)CC[C@]4(C)[C@@H]3CC[C@]12C`, the outcome was “inactive”. For `CCN(CC)Cc1ccc2cc(COC(=O)Nc3ccc(C(=O)NO)cc3)ccc2c1`, the outcome was “inactive”. For `CN(C)CC(=O)N1CCC(c2ccc(NC(=O)c3ncc(C#N)[nH]3)c(C3=CCCCC3)c2)CC1`, the outcome was “inactive”. For `O=C(C[C@@H]1CC=CCCC(=O)O[C@H](c2ccccc2)CNC1=O)NCc1ccc(Cl)cc1`, the outcome was “inactive”. For `CC(=O)C1=C(O)C=C2Oc3c(C(C)=O)c(O)c(C)c(O)c3C2(C)C1=O` (stereo not given), the outcome was “inactive”. In the case of `CC(C)(C)[N+]([O-])=Cc1ccc(S(=O)(=O)O)cc1S(=O)(=O)O`, the outcome was “inactive”.
